Activity calls are given as the source filed them. Unless noted, how the calls were made is not given here.
How the values were obtained:
[1] = compounds binding Alexa647 anti-His antibody – biochemical, small-molecule microarray, 635 nm fluorescence, artefact control for SMM control protein annotation, primary screen (AID 1128); conditions: higher = more signal;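 further: score merges feature fluorescence with signal-to-noise for each printed compound spot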
[2] = test system: Human papillomavirus type 1a E7 protein (residues 1-88); assay: HPV1a E7 small-molecule binders, primary screen, biochemical, small-molecule microarray, residues 1-88, 635 nm (AID 1129); conditions: small-molecule microarray binding, fluorescence 635 nm; higher = more signal
[3] = biological target: Focal adhesion kinase 1 (Homo sapiens) (UniProt Q05397); assay: PTK2 protein binding on printed compound slides – biochemical, small-molecule microarray, 635/667 nm fluorescence, BSA, DTT, primary screen (AID 1130); conditions: 635 nm fluorescence, higher = more signal;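 further: composite of spot emission at 667 nm and signal to noise over triplicate slides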
[4] = test system: Fibrinogen (Alexa647-labelled); assay: Alexa647-fibrinogen binding to printed small molecules – biochemical, small-molecule microarray, 635/667 nm fluorescence, artefact control for SMM control-protein annotation, profiling panel (AID 1131); conditions: fibrinogen-A647 binding fluorescence, higher = more signal;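 further: z-score merges 667 nm fluorescence with per-spot signal-to-noise over triplicate slides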
[5] = biological target: Follistatin (Homo sapiens) (UniProt P19883); assay: FST protein binding to printed compounds – biochemical, small-molecule microarray, 635/667 nm fluorescence, primary screen (AID 1132); conditions: 635 nm fluorescence, higher = more signal
[6] = biological target: Fibroblast growth factor 2 (Homo sapiens) (UniProt P09038); assay: basic fibroblast growth factor binding to printed compounds – biochemical, small-molecule microarray, 635/667 nm fluorescence, primary screen (AID 1133); conditions: FGF2, fluorescence 635/667, higher = more signal
[7] = JC-1 mitochondrial potential readout, lung cancer cells – cell-based, A549, JC-1 fluorescence, basal, 24 h, 100 nL, profiling panel (AID 1138); conditions: higher = more signal;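 further: A549 lung adenocarcinoma cells under basal conditions with no added stimulus; test concentration not given here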
Lefty1 = Lefty1 protein binding to printed compounds – biochemical, small-molecule microarray, 635/667 nm fluorescence, primary screen (AID 1139); conditions: fluorescence 635/667, higher = more signal
[8] = test system: wheat germ agglutinin (Triticum aestivum), Alexa647-labelled; assay: Alexa647-WGA lectin binding to printed small molecules – biochemical, small-molecule microarray, 635/667 nm fluorescence, artefact control for SMM control-protein annotation, profiling panel (AID 1140); conditions: WGA-A647 binding, 635 nm fluorescence, higher = more signal;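 further: score merges 667 nm feature emission with signal to noise over triplicate slides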
[9] = biological target: Luciferin 4-monooxygenase (Photinus pyralis) (UniProt P08659); assay: inhibition of purified Photinus pyralis luciferase – biochemical, luminescence, purified enzyme, 2006 set, primary screen (AID 1141); conditions: purified firefly luciferase, SteadyGlo luminescence, 30 min; higher = more signal, called active from +8 up or from −8 down;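 further: cell-free assay with purified firefly luciferase at 100 ng per well in PBS; test concentration not given here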
[10] = test system: Wnt5a (protein binding on small-molecule microarray); assay: small molecules binding Wnt5a protein – biophysical, small-molecule microarray, 635/667 nm fluorescence, primary screen (AID 1142); conditions: 635 nm fluorescence, higher = more signal;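 further: fluorescence read at 667 nm with signal to noise per printed feature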
[11] = ATP-based viability of Huh7 replicon cells – cell-based, CellTiter-Glo luminescence, basal, 48 h, cytotoxicity control for HCV replication inhibitor project, primary screen (AID 1143); conditions: higher = more signal, called active from +8 up or from −8 down;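 further: Huh7 hepatoma cells carrying a hepatitis C replication reporter with no stimulus; test concentration not given here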
[12] = Pseudomonas biofilm growth suppression – PAO1 strain, BacTiter-Glo luminescence, LB-PBS, primary screen (AID 1144); conditions: P. aeruginosa PAO1 biofilm, 12 h, higher = more signal
[13] = basal CRE-LacZ reporter activity in PC12 – cell-based, unstimulated, primary screen (AID 1145); conditions: no forskolin, luminescence, 4.5 h, higher = more signal, called active from +8 up or from −8 down
[14] = forskolin-driven CRE-LacZ activity in PC12 – cell-based, CRE-LacZ reporter, forskolin-stimulated, primary screen (AID 1146); conditions: luminescence, 4.5 h, higher = more signal, called active from +8 up or from −8 down;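 further: PC12 cells with 6xCRE LacZ reporter stimulated by forskolin 10 µM; beta-galactosidase reporter signal reflecting CREB driven transcription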
[15] = biological target: Streptavidin (Streptomyces avidinii) (UniProt P22629); assay: compounds binding control protein streptavidin – biophysical, small-molecule microarray, 635/667 nm fluorescence, artefact control for SMM compound annotation, primary screen (AID 1147); conditions: higher = more signal;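 further: signal reflects streptavidin binding to arrayed compounds as a control protein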
[16] = probe aInhba binding on compound microarray – biochemical, small-molecule microarray, 635/667 nm fluorescence, primary screen (AID 1148); conditions: higher = more signal;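 further: score merges 667nm spot fluorescence with signal-to-noise for antibody binding to printed compounds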
Torsin-1A (Homo sapiens) [17] = biological target: Torsin-1A (Homo sapiens) (UniProt O14656); assay: TOR1A wild-type binding on microarray – cell lysate, small-molecule microarray, lysate, 635/667 nm, primary screen (AID 1149); conditions: COS7 hTOR1A-WT lysate, 635 nm fluorescence, higher = more signal
Torsin-1A (Homo sapiens) [18] = biological target: Torsin-1A (Homo sapiens) (UniProt O14656); assay: torsin A mutant lysate binding on microarrays – cell lysate, small-molecule microarray, COS7 lysate, 635/667 nm fluorescence, primary screen (AID 1150); conditions: COS7 hTOR1A mutant lysate, 635 nm fluorescence, higher = more signal;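 further: score pools 667 nm emission and signal to noise measuring lysate protein binding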
[19] = test system: Sonic hedgehog protein (Shh); assay: Sonic hedgehog microarray binding compounds – biochemical, small-molecule microarray, 635/667 nm fluorescence, primary screen (AID 1151); conditions: 635 nm fluorescence, higher = more signal;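 further: Shh protein binding to compounds spotted on small-molecule microarray slides; score combines spot fluorescence intensity with signal-to-noise across triplicate slides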

Luciferin 4-monooxygenase (Photinus pyralis), sequence (P08659 whole entry, looked up): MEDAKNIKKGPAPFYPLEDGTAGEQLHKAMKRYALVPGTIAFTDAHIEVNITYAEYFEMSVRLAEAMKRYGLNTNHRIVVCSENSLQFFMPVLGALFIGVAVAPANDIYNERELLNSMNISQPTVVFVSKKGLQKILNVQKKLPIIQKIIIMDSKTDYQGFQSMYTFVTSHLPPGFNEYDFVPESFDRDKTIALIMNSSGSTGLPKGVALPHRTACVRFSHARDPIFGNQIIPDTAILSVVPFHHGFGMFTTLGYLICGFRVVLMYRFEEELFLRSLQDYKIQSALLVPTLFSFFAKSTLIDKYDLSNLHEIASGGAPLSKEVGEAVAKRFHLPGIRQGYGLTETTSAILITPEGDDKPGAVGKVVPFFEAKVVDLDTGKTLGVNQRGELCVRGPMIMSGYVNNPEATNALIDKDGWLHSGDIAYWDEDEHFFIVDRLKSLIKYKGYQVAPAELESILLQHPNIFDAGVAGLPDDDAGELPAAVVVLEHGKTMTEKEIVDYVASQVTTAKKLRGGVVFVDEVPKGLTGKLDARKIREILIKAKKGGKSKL
Streptavidin (Streptomyces avidinii), sequence (P22629 whole entry, looked up): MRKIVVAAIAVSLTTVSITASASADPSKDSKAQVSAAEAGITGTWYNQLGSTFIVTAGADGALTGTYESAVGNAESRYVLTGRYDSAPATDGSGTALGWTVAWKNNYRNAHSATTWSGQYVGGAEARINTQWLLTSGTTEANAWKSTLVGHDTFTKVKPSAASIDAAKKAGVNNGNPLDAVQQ
Fibroblast growth factor 2 (Homo sapiens), sequence (P09038 whole entry, looked up): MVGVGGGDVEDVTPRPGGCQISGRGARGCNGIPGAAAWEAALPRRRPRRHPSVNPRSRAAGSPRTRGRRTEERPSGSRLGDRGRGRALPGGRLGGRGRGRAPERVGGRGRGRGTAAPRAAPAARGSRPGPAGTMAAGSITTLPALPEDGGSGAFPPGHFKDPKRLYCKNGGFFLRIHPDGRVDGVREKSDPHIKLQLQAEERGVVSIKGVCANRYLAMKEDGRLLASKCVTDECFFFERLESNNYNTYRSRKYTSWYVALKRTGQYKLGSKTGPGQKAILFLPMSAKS
Focal adhesion kinase 1 (Homo sapiens), sequence (Q05397 whole entry, looked up): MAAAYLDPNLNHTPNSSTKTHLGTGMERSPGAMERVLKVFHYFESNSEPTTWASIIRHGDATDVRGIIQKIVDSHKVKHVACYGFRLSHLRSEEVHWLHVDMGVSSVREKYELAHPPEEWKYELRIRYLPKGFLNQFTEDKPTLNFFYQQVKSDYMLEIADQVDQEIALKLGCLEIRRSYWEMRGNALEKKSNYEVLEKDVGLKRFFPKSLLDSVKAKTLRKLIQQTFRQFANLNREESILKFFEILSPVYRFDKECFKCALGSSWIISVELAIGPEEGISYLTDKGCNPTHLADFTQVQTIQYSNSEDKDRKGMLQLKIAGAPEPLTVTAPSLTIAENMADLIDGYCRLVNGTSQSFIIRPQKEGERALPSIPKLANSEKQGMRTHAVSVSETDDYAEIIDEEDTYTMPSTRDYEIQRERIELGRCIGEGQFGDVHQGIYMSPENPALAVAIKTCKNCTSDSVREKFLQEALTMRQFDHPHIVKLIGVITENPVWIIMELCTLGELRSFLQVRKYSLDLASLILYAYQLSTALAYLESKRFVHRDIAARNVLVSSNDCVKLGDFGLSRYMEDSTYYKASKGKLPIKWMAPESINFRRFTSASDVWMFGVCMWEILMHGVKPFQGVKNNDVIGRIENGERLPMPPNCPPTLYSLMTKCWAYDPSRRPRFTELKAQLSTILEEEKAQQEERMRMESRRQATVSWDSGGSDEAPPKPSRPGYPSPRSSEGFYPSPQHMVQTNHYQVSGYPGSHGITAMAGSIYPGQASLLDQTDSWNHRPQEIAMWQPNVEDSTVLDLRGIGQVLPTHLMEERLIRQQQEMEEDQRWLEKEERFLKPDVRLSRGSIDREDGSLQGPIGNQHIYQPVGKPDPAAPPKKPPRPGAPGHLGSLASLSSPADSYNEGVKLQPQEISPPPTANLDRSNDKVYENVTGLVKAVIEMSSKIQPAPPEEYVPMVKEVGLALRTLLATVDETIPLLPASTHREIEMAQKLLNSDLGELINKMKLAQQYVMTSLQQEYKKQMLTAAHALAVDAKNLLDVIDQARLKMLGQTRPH
Torsin-1A (Homo sapiens), sequence (O14656 whole entry, looked up): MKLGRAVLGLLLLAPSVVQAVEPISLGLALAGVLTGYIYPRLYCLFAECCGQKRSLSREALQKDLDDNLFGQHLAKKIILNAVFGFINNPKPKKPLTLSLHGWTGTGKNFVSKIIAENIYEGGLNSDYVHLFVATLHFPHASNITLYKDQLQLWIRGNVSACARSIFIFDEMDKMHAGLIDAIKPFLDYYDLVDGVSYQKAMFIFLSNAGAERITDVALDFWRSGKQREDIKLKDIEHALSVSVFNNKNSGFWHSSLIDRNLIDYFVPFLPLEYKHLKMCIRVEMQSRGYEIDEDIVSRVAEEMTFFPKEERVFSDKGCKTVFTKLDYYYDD
Follistatin (Homo sapiens), sequence (P19883 whole entry, looked up): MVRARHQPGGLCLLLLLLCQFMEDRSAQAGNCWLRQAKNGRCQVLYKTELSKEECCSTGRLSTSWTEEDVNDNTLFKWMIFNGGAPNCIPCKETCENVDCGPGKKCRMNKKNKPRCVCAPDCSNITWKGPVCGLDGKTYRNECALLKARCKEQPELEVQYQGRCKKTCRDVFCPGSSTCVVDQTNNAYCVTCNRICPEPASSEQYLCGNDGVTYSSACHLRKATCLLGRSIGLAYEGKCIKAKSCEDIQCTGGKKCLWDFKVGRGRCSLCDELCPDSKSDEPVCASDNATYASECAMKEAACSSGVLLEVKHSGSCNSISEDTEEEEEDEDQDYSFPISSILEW

Structure (SMILES)	composite z-score [1]	composite z-score [2]	composite z-score [3]	composite z-score [4]	composite z-score [5]	composite z-score [6]	z-score [7]	composite z-score (Lefty1)	composite z-score [8]	z-score [9]	composite z-score [10]	z-score [11]	z-score [12]	z-score [13]	z-score [14]	composite z-score [15]	composite z-score [16]	composite z-score (Torsin-1A (Homo sapiens) [17])	composite z-score (Torsin-1A (Homo sapiens) [18])	composite z-score [19]
CCOC(=O)[C@H](Cc1ccccc1)NC(=O)CCC1CC(OC(=O)NCc2ccc3c(c2)OCO3)CC2(CCCC(COC(=O)NCCc3ccc(Cl)cc3)O2)O1 (stereo not given in full)	0.0231	0.908	0.762	0.755	0.749	0.303	0.05	1.03	0.335	-0.144 (inactive)	0.0468	-1.42 (inactive)	-1.89 (inactive)	-0.0696 (inactive)	-0.71 (inactive)	1.14	-0.0221	0.147	0.214	1.11
COC(=O)[C@H](CCSC)NC(=O)CC=C[C@@H](C)CO	0.293	0.127	0.0533	-0.922	1.1	1.73	-1.08	1.6	-0.701	-0.08 (inactive)	0.848	-0.62 (inactive)	-0.449 (inactive)	0.75 (inactive)	0.118 (inactive)	-1.27	-0.128	3.29	3.16	2.18
COCC#Cc1ccc([C@@H]2N[C@H](C(=O)O)CC[C@H]2C)cc1	-1.01	0.307	0.547	-0.426	0.273	-0.0471	2.23	0.0859	-0.389	-1.77 (inactive)	-0.0223	-1.23 (inactive)	-1.73 (inactive)	-0.0755 (inactive)	-1.56 (inactive)	0.0402	-0.024	0.24	0.0923	0.742
COc1ccc(COC(=O)NN=C2C[C@@H](O)[C@@H](O)[C@@H]3[C@@H]4C(=O)N([C@@H](C)c5ccccc5)C(=O)[C@@H]4CC[C@@H]23)cc1	-0.253	0.661	-0.313	0.373	0.244	0.272	-0.304	0.244	0.242	0.447 (inactive)	0.251	1 (inactive)	-0.253 (inactive)	-0.113 (inactive)	0.0521 (inactive)	0.409	0.0111	0.699	0.388	-0.0113
CCOC(=O)[C@H](CC(C)C)NC(=O)CCC1CC(OC(=O)NCc2ccc3c(c2)OCO3)CC2(CCCC(COC(=O)NCc3ccccc3)O2)O1 (stereo not given in full)	0.333	0.946	0.0786	0.926	0.659	0.495	-0.0369	1.03	0.786	0.976 (inactive)	-0.0368	-0.72 (inactive)	0.0377 (inactive)	-0.437 (inactive)	-0.256 (inactive)	0.324	0.0712	0.288	0.245	1.84
C[C@]12CCC3c4ccc(OCC5CO5)cc4CCC3C1CC[C@@H]2O (stereo not given in full)	1.19	1.14	0.492	1	0.137	-0.2	4.51	-0.005	1.05	-0.466 (inactive)	0.201	-1.78 (inactive)	-0.168 (inactive)	2.75 (inactive)	0.806 (inactive)	0.699	0.0561	0.114	0.241	-0.0357
CC(CCN1CCCc2nc(C)c(C)cc21)=NO[C@H](C)c1cn([C@@H]2COC[C@H]2O)nn1	0.652	0.793	1.19	0.704	0.622	0.743	-0.0769	0.764	0.205	0.711 (inactive)	0.395	0.0307 (inactive)	0.392 (inactive)	-1.12 (inactive)	-0.181 (inactive)	0.764	0.0906	1.47	2.3	0.979
COC(=O)CC=C[C@@H](C)[C@@H](C=NOC[C@@H](O)COCc1ccco1)NS(=O)(=O)c1ccc(C)cc1	0.13	-1.94	-0.432	-1.03	1.29	0.542	-0.383	0.915	-0.681	0.167 (inactive)	0.102	0.0032 (inactive)	0.91 (inactive)	-0.715 (inactive)	-0.0491 (inactive)	-0.601	-0.209	1.11	1.24	1.89
CC(C)[C@@H](OCc1ccccc1)[C@H](C)C=NO[C@H](C)c1cn([C@@H]2COC[C@H]2O)nn1	0.0202	0.693	0.279	0.0524	0.229	0.422	-0.245	0.957	-0.0886	1.06 (inactive)	0.31	-0.703 (inactive)	1.28 (inactive)	0.927 (inactive)	-0.379 (inactive)	0.0286	-0.0843	1.4	1.56	0.371

Reference: PubChem BioAssay
